Records with an inconclusive call do not appear. Entries that show only a call come without a potency. The source made the active and inactive calls. The call rests on the fitted dose curve.

One assay in a line: p53 small molecule agonists, cell-based qHTS assay with human liver microsomes (AID 1963577). The note with it: HCT-116 p53RE-bla with human liver microsomes, ratio, 16 h; series mostly up to 66 µM. The method, boiled down: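 Cells carrying a p53-responsive bla reporter were rested 5 h (37 C, 5% CO2) before compound transfer. Human liver microsomes plus NADPH, 0.5 mg/mL final apiece, supplied metabolism during the 16 h 37 C exposure.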
Turning to `CCCCCCCCCCCC[N+](C)(C)C`, the Potency result was “inactive”.

In the case of `O=C1CCCCCCCCCCC1`, the Potency result is “inactive”.

Take `CC(=O)[C@H]1CC[C@H]2[C@@H]3CC=C4C[C@@H](O)CC[C@]4(C)[C@H]3CC[C@]12C`: the Potency result is “inactive”.

Consider `O=C1O[C@H](CO)[C@@H](O)[C@H](O)[C@H]1O`, for which the Potency entry was “inactive”.

With `Brc1nc2ccccc2s1`, the Potency entry is “inactive”.

As to `Oc1ccc2ccccc2c1N=Nc1ccccc1`, the Potency entry was “inactive”.

`Nc1cc([N+](=O)[O-])ccc1C(=O)O`: the Potency result is “inactive”.

Take `CCCCCCCCCCCCCC[N+](C)(C)Cc1ccccc1`: the Potency entry was “inactive”.

In the case of `CCCCCCCCOc1ccc(C(=O)c2ccccc2)c(O)c1`, the Potency result is “inactive”.

In the case of `Clc1ccc(Cl)c(Cl)c1Cl`, the Potency result was “inactive”.

Regarding `COc1ccc(C(Cl)=C(c2ccc(OC)cc2)c2ccc(OC)cc2)cc1`, the Potency entry is “inactive”.

As for `CCCCC1(COC(=O)CCC(=O)O)C(=O)N(c2ccccc2)N(c2ccccc2)C1=O`, the Potency result was “inactive”.

`CN(C)CCCN`: the Potency result was “inactive”.

Take `C=C(C)C(=O)O[C@H]1C[C@@H]2CC[C@@]1(C)C2(C)C`: the Potency result was “inactive”.

As for `C=CCOC(=O)c1ccccc1C(=O)OCC=C`, the Potency entry is “inactive”.

As to `CC(=O)c1ccc(S(=O)(=O)NC(=O)NC2CCCCC2)cc1`, the Potency entry was “inactive”.

Take `CCC(O)OC(O)CC` (stereo not given): the Potency result is “inactive”.

As to `COCCOC(=O)c1ccccc1C(=O)OCCOC`, the Potency entry was “inactive”.

On to `CC(C)CC(=O)CC(C)CC(C)C` (stereo not given), for which the Potency result is “inactive”.

On to `O=c1n(CC2CO2)c(=O)n(CC2CO2)c(=O)n1CC1CO1` (stereo not given), for which the Potency entry is “inactive”.

Take `O=C(/C=C/C=C/c1ccc2c(c1)OCO2)N1CCCCC1`: the Potency result is “inactive”.

Turning to `Cc1cc(Cc2ccc(N)c(C)c2)ccc1N`, the Potency entry was “inactive”.

With `CCC[C@H](N[C@@H](C)C(=O)N1[C@H](C(=O)O)C[C@@H]2CCCC[C@@H]21)C(=O)OCC`, the Potency entry was “inactive”.

Take `c1ccc2c(c1)Cc1ccccc1-2`: the Potency entry was “inactive”.

As for `CCCOC(=O)NCCCN(C)C`, the Potency result was “inactive”.

For the compound `CCCCOC(=O)CC(CC(=O)OCCCC)(OC(C)=O)C(=O)OCCCC`, the Potency entry is “inactive”.

Consider `C=CC[N+](C)(C)CC=C`, for which the Potency result is “inactive”.

`CC(O)COCC(C)O` (stereo not given): the Potency entry is “inactive”.

For `CCCCC/C=C\C/C=C\CCCCCCCC(=O)OC`, the Potency result is “inactive”.

In the case of `Nc1ncnc2nc[nH]c12`, the Potency entry is “inactive”.

Consider `Cc1ccc(N)c(S(=O)(=O)O)c1`, for which the Potency result was “inactive”.

Regarding `NCCOCCO`, the Potency entry was “inactive”.

As for `CC(=O)Oc1ccc(C)cc1`, the Potency result is “inactive”.

As to `O=S1(=O)CCCO1`, the Potency result was “inactive”.

For the compound `C=C(C)C(=O)OCC(CC)(COC(=O)C(=C)C)COC(=O)C(=C)C`, the Potency result is “inactive”.

On to `O=[N+]([O-])c1cccc(Cl)c1`, for which the Potency entry is “inactive”.

For the compound `CCOCC(=O)O`, the Potency result is “inactive”.

Regarding `C=CCc1ccc(OC)c(OC)c1`, the Potency entry was “inactive”.

For the compound `Clc1ccccn1`, the Potency entry is “inactive”.

For the compound `Cc1cccc([N+](=O)[O-])c1C`, the Potency result was “inactive”.

A short description of another assay: p53 small molecule agonists, cell-based qHTS assay with rat liver microsomes (AID 1963578). The note with it: HCT-116 p53RE-bla, beta-lactamase ratio, 16 h; series mostly up to 66 µM. The method, boiled down:
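Fluorescence from a beta-lactamase reporter under a p53 response element was measured after cells had been incubated 16 h at 37 C with test compound and rat liver microsomes plus NADPH (0.5 mg/mL final each).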
On to `CCCCCCCCCCCC[N+](C)(C)C`, for which the Potency entry was “inactive”.

Turning to `O=C1CCCCCCCCCCC1`, the Potency result is “inactive”.

Consider `CC(=O)[C@H]1CC[C@H]2[C@@H]3CC=C4C[C@@H](O)CC[C@]4(C)[C@H]3CC[C@]12C`, for which the Potency result is “inactive”.

Regarding `O=C1O[C@H](CO)[C@@H](O)[C@H](O)[C@H]1O`, the Potency entry is “inactive”.

On to `Brc1nc2ccccc2s1`, for which the Potency result was “inactive”.

Take `Oc1ccc2ccccc2c1N=Nc1ccccc1`: the Potency entry was “inactive”.

`Nc1cc([N+](=O)[O-])ccc1C(=O)O`: the Potency result was “inactive”.

As to `CCCCCCCCCCCCCC[N+](C)(C)Cc1ccccc1`, the Potency entry is “inactive”.

Take `CCCCCCCCOc1ccc(C(=O)c2ccccc2)c(O)c1`: the Potency result was “inactive”.

Consider `Clc1ccc(Cl)c(Cl)c1Cl`, for which the Potency result was “inactive”.

Take `COc1ccc(C(Cl)=C(c2ccc(OC)cc2)c2ccc(OC)cc2)cc1`: the Potency result is “inactive”.

As for `CCCCC1(COC(=O)CCC(=O)O)C(=O)N(c2ccccc2)N(c2ccccc2)C1=O`, the Potency entry was “inactive”.

With `CN(C)CCCN`, the Potency result is “inactive”.

Take `C=C(C)C(=O)O[C@H]1C[C@@H]2CC[C@@]1(C)C2(C)C`: the Potency entry was “inactive”.

Consider `C=CCOC(=O)c1ccccc1C(=O)OCC=C`, for which the Potency result was “inactive”.

In the case of `CC(=O)c1ccc(S(=O)(=O)NC(=O)NC2CCCCC2)cc1`, the Potency entry was “inactive”.

As for `CCC(O)OC(O)CC` (stereo not given), the Potency result was “inactive”.

Consider `COCCOC(=O)c1ccccc1C(=O)OCCOC`, for which the Potency result was “inactive”.

For the compound `CC(C)CC(=O)CC(C)CC(C)C` (stereo not given), the Potency entry was “inactive”.

For `O=c1n(CC2CO2)c(=O)n(CC2CO2)c(=O)n1CC1CO1` (stereo not given), the Potency entry was “inactive”.

Take `O=C(/C=C/C=C/c1ccc2c(c1)OCO2)N1CCCCC1`: the Potency entry is “inactive”.

As to `Cc1cc(Cc2ccc(N)c(C)c2)ccc1N`, the Potency entry is “inactive”.

Consider `CCC[C@H](N[C@@H](C)C(=O)N1[C@H](C(=O)O)C[C@@H]2CCCC[C@@H]21)C(=O)OCC`, for which the Potency entry is “inactive”.

As to `c1ccc2c(c1)Cc1ccccc1-2`, the Potency result was “inactive”.

As to `CCCOC(=O)NCCCN(C)C`, the Potency entry is “inactive”.

For `CCCCOC(=O)CC(CC(=O)OCCCC)(OC(C)=O)C(=O)OCCCC`, the Potency result was “inactive”.

For the compound `C=CC[N+](C)(C)CC=C`, the Potency entry was “inactive”.

As for `CC(O)COCC(C)O` (stereo not given), the Potency entry is “inactive”.

Regarding `CCCCC/C=C\C/C=C\CCCCCCCC(=O)OC`, the Potency entry was “inactive”.

For `Nc1ncnc2nc[nH]c12`, the Potency entry was “inactive”.

For the compound `Cc1ccc(N)c(S(=O)(=O)O)c1`, the Potency result was “inactive”.

Regarding `NCCOCCO`, the Potency entry is “inactive”.

As to `CC(=O)Oc1ccc(C)cc1`, the Potency entry was “inactive”.

For `O=S1(=O)CCCO1`, the Potency entry was “inactive”.

With `C=C(C)C(=O)OCC(CC)(COC(=O)C(=C)C)COC(=O)C(=C)C`, the Potency result was “inactive”.

In the case of `O=[N+]([O-])c1cccc(Cl)c1`, the Potency entry was “inactive”.

As for `CCOCC(=O)O`, the Potency entry is “inactive”.

For the compound `C=CCc1ccc(OC)c(OC)c1`, the Potency entry is “inactive”.

Turning to `Clc1ccccn1`, the Potency entry is “inactive”.

With `Cc1cccc([N+](=O)[O-])c1C`, the Potency result was “inactive”.
